Assay outcomes deposited in PubChem by The Scripps Research Institute Molecular Screening Center.
An excerpt weighted towards active compounds, which were near 2.4% of everything screened.
MBD2 DNA inh: MBD2-methylated oligo binding inhibition | AID 686964 | inhibition, % at 4.4 µM | TR-FRET, MBD2 binding to methylated oligonucleotide | actives 0.31% (n = 370,000) | Q9UBB5; in the data active = inhibition above about 13%
PLC-beta3 inh: blocks human PLC-beta3 enzyme activity; inhibition, % at 12.2 µM; Q01970; actives 0.18% (n = 370,000); Purified PLC-beta3, fluorogenic substrate, fluorescence; in the data active = inhibition above about 11%
LEDGF integ inh: blocks HIV-1 LEDGF/p75-dependent DNA integration; inhibition, % at 3.7 µM; TR-FRET IN-LEDGF/p75 DNA integration, Eu/Cy5; AID 743269; actives 0.64% (n = 370,000);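 active = inhibition above the screen-wide mean plus 3 SD, cut at about 13% in these data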;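 also: signal is the Cy5 over europium emission ratio at 671 and 618 nm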
UHRF1 binding: UHRF1 methyl-DNA binding inhibition. UHRF1 binding to methylated oligo, TR-FRET. actives 0.75% (n = 370,000). inhibition, % at 4.4 µM; in the data active = inhibition above about 21%;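 also: UHRF1 SRA domain binding a hemimethylated CpG hairpin DNA probe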
PLCg1 inh: PLC-gamma1 (human) inhibition, primary screen; P19174; purified PLC-gamma1, fluorogenic substrate, fluorescence; inhibition, % at 12.2 µM; actives 0.84% (n = 370,000); AID 720700; in the data active = inhibition above about 9.5%
Target sequence (P19174 whole entry, looked up): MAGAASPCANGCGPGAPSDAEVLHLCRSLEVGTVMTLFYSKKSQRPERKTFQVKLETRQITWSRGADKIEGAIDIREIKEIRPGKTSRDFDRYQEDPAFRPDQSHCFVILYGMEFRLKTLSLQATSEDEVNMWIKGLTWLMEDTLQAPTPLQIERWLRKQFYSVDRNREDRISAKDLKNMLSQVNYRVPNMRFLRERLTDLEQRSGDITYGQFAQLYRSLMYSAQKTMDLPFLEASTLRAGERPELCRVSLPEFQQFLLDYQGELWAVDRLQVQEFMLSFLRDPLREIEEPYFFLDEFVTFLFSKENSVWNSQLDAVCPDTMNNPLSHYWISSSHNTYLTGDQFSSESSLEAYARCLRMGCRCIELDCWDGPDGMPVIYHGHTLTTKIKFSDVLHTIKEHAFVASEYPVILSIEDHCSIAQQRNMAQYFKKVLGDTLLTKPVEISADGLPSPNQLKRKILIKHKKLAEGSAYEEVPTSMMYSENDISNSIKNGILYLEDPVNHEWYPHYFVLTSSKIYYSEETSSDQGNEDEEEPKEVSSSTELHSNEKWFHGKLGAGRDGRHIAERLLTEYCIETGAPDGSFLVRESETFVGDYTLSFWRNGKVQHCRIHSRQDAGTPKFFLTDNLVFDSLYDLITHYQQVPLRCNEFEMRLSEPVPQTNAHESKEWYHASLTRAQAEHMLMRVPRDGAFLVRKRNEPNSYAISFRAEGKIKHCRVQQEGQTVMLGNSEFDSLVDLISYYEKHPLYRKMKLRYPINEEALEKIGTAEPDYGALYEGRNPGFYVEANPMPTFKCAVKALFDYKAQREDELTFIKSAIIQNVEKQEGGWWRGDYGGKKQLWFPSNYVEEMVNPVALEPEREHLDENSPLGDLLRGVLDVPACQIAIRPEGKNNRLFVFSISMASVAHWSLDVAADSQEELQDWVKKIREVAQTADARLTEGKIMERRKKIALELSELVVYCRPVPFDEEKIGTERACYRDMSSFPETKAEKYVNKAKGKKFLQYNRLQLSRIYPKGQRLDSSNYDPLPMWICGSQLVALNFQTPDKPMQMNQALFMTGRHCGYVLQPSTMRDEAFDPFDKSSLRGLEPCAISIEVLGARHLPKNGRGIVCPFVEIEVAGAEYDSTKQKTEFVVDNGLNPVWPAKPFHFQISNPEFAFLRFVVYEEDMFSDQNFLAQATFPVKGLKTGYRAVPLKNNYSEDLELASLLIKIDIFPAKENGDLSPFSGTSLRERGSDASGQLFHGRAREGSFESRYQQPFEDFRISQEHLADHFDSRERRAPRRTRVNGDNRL
IN multimer act: counter-screen for LEDGF/p75 integration inhibitors: HIV-1 integrase multimerization activators | shares compounds with LEDGF integ inh | TR-FRET HIV-1 integrase multimerization, biochemical | activation, % at 7.7 µM | actives 17% (n = 2,000) | AID 1053131; in the data active = activation above about 8.9%
TRFRET interf: counter-screen for LEDGF/p75 integration inhibitors: TR-FRET optical interference. shares compounds with LEDGF integ inh. TR-FRET optical interference counterscreen, HIV-1 IN multimerization. inhibition, % at 7.7 µM. 2,000 tested, under 10 active. AID 1053135;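 active = inhibition above the mean over all tested compounds plus 3 SD, which no compound reached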
LEDGF integ conf: LEDGF/p75-dependent HIV-1 integration inhibition, confirmation; TR-FRET LEDGF/p75-dependent HIV-1 integration, biochemical; actives 36% (n = 2,000); AID 1053136; shares compounds with LEDGF integ inh; inhibition, % at 3.7 µM; in the data active = inhibition above about 14%
Each line names hits and unclear results; the compound was inactive in the other large screens (follow-up assays come after a bar, where shown).

Cc1ccccc1-n1c(C)cc(/C=C2/C(=O)NC(=O)N(Cc3ccco3)C2=O)c1C	LEDGF integ inh 49 | IN multimer act inactive | TRFRET interf inactive | LEDGF integ conf inactive
Cc1ccc(/C=C2\C(=O)NC(=O)N(Cc3ccccc3Cl)C2=O)o1	none
Cc1ccc(N2C(=O)NC(=O)/C(=C\c3ccoc3)C2=O)cc1	none
COc1ccc(Cc2nccc3cc(OC)c(OC)cc23)cc1OC	LEDGF integ inh 33 | IN multimer act inactive | TRFRET interf inactive | LEDGF integ conf inactive
Cc1ccc(-n2c(C)cc(/C=C3/C(=O)NC(=O)N(Cc4ccco4)C3=O)c2C)cc1	LEDGF integ inh 28
Cc1ccc(N2C(=O)NC(=O)/C(=C\C=C\c3ccco3)C2=O)cc1C	LEDGF integ inh 29 | IN multimer act inactive | TRFRET interf inactive | LEDGF integ conf 34
CC(C)N(C(=O)CCl)c1ccccc1	none
CN1C(=O)C(C2CCCCC2)C(=O)N(C)C1=O	LEDGF integ inh 55 | IN multimer act inactive | TRFRET interf inactive | LEDGF integ conf inactive
CC(C)N1CCC2(CC1)NC(CO)(CO)CO2	none
CC(C)CN1CCN(Cc2ccc(F)cc2Cl)CC1CCO (centres undefined)	none
Fc1cccc(-c2ccc3c(c2)CN(c2cccc(Cl)c2)Cc2cnnn2-3)c1	LEDGF integ inh 34 | IN multimer act inactive | TRFRET interf inactive | LEDGF integ conf 20
CCN(CC)c1ccc(CN(C)CCc2ccc(OC)c(OC)c2)cc1	none
Cc1cccc(N2C(=O)NC(=O)/C(=C\C=C\c3ccco3)C2=O)c1	LEDGF integ inh 31 | IN multimer act inactive | TRFRET interf inactive | LEDGF integ conf 28
Cc1ccc(N2C(=O)NC(=O)/C(=C\C=C\c3ccco3)C2=O)cc1	LEDGF integ inh 41 | IN multimer act inactive | TRFRET interf inactive | LEDGF integ conf 33
Cc1nc2c(=O)n(C)c(=O)nc-2n(C)n1	MBD2 DNA inh 16, PLCg1 inh 60
C[C@]12CCC(=O)C(O)=C1CC[C@@H]1[C@@H]2CC[C@]2(C)C(=O)CC[C@@H]12	none
CN1C2CCC1CC(OC(c1ccccc1)c1ccc(Cl)cc1)C2 (centres undefined)	none
CCN(CC)c1ccc(N=Cc2c(O)n(Cc3ccco3)c(=O)[nH]c2=O)cc1	LEDGF integ inh 57 | IN multimer act inactive | TRFRET interf inactive | LEDGF integ conf inactive
C=CCn1c(O)c(C(C)=Nc2ccc(C(=O)O)cc2)c(=O)[nH]c1=O	none
COc1cccc2cc(-c3cc(=O)oc4ccc(OC(=O)N(C)C)cc34)oc12	none
Oc1ccc(C[C@H]2NCCc3cc(O)c(O)cc32)cc1O	LEDGF integ inh 55, UHRF1 binding 30 | IN multimer act 18 | TRFRET interf inactive | LEDGF integ conf 30
CC1=CC2OC3CC4OC(=O)C=CC=CC(=O)OCCC(C)C(O)C(=O)OCC2(CC1)C4(C)C31CO1 (centres undefined)	none
C=CCN1C(=O)NC(=O)/C(=C/C=C/c2ccccc2)C1=O	none
Cc1cc(/C=C2\C(=O)NC(=O)N(Cc3ccccc3Cl)C2=O)c(C)n1-c1ccc(C(=O)O)cc1	UHRF1 binding 22
Cc1ccc(-n2c(C)cc(/C=C3/C(=O)NC(=O)N(C)C3=O)c2C)cc1	none
COC(=O)C1=C[C@H]([C@@H](C)[C@H](OC)c2ccccc2Br)[C@@H]2[C@H]1c1ccccc1N2C	none
Fc1ccc(N2Cc3ccccc3-n3nncc3C2)cc1	LEDGF integ inh 21 | IN multimer act inactive | TRFRET interf inactive | LEDGF integ conf 19
C[C@@H]1CN([C@H](C)CO)C(=O)CCCn2cc(nn2)CO[C@H]1CN(C)C(=O)Oc1cccc2ccccc12	none
CCC1=Nc2cc(C(=O)N3CCC4(CC3)OCCO4)ccc2Sc2ccccc21	none
COC(=O)C1C(c2ccc(C)cc2)CC2CCC1N2C (centres undefined)	none
COc1cccc(C(=O)C2CN(C)CC2c2ccc(Cl)cc2)c1 (centres undefined)	UHRF1 binding 70
CCN(CC)c1ccc(N=Cc2c(O)n(-c3cc(OC)ccc3OC)c(=O)[nH]c2=O)cc1	LEDGF integ inh 16 | IN multimer act inactive | TRFRET interf inactive | LEDGF integ conf inactive
CC(C)(C)NC(=O)C1CN=C(c2ccccc2)c2cc(Cl)ccc2N1C(=O)C1CCC1 (centres undefined)	none
Cc1ccc(N2C(=O)NC(=O)/C(=C\c3cc(C)n(-c4ccc(C(=O)O)cc4)c3C)C2=O)cc1	none
Cc1cc(/C=C2\C(=O)NC(=O)N(Cc3ccco3)C2=O)c(C)n1-c1ccc(C(=O)O)cc1	LEDGF integ inh 48, UHRF1 binding 52 | IN multimer act inactive | TRFRET interf inactive | LEDGF integ conf inactive
CCN(C(=O)COC(=O)c1cn(C)c2ccccc12)c1ccc(F)cc1	UHRF1 binding 22
CN1C(=O)C(c2ccc([N+](=O)[O-])cc2[N+](=O)[O-])C(=O)N(C)C1=O	UHRF1 binding 21
CN(C)c1ccc(/C=C/C=C2/C(=O)NC(=O)N(c3ccccc3)C2=O)cc1	none
Cc1cc(/C=C2\C(=O)NC(=O)N(Cc3ccco3)C2=O)c(C)n1-c1ccc(O)cc1	LEDGF integ inh 53, UHRF1 binding 36 | IN multimer act inactive | TRFRET interf inactive | LEDGF integ conf 21
CCOC(=O)C1CCN(/C=C2/C(=O)NC(=O)N(Cc3ccco3)C2=O)CC1	LEDGF integ inh 14 | IN multimer act inactive | TRFRET interf inactive | LEDGF integ conf inactive
CC(C)CCN1CCN(Cc2c(F)cccc2Cl)CC1CCO (centres undefined)	none
O=S(=O)(c1cc(Cl)cc(Cl)c1)N1Cc2cc(-c3cccc(F)c3)ccc2-n2nncc2C1	none
O=C1NC(=O)N(c2ccccc2)C(=O)/C1=C/C=C/c1ccco1	LEDGF integ inh 28 | IN multimer act inactive | TRFRET interf inactive | LEDGF integ conf 19
CC(C)C12CN3CC(C(C)C)(CN(C1)C3c1cccnc1)C2=O (centres undefined)	none
CCOc1ccc(-n2c(CC)nc3ccccc3c2=O)cc1	LEDGF integ inh 39 | IN multimer act inactive | TRFRET interf inactive | LEDGF integ conf inactive
